Pf Dd2 inh: Plasmodium falciparum Dd2 growth inhibition | P. falciparum Dd2 growth, SYBR Green, 72 h | Potency, µM (doses to about 28.9 µM), inactives show top-dose activity, negative = inhibition, actives largely listed as inhibitors | 120,000 tested, 4.3% active | AID 1347417; active = well fitted inhibition curve with a large enough effect;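 note: plate controls were DMSO vehicle for no effect and reference drug for full effect; nearly all actives have a fitted effect of over 65% in size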
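Readout: SYBR Green fluorescence, 485 nm excitation, 535 nm emission, after ~16 h lysis at 37C. Before that, Dd2-infected red cells (2.5% hematocrit) grew 72 h with compound, 29 uM top final concentration.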
An asterisk follows results filed as active; i = inactive; [ ] = dose if it differs, or a comment. The entries come from a sample that favours hits as a whole. Potency is the fitted concentration of half-maximal effect.

SMILES | Pf Dd2 inh
Cn1nc(C2CCN(C(=O)CC3CCCC3)CC2)c2c1CCOC2 | i[5.79 µM]
CC[C@H]1CN(C(=O)c2ccnc(Cl)c2)CC[C@H]1CC(=O)NCc1ccccc1 | -4.5%[44.1 µM]
CC(C)C[C@@H]1N[C@H](C(=O)N2CCOCC2)Cc2cn(Cc3nccn3C)c3cccc1c23 | 11.2µM*
Cc1ccc(S(=O)(=O)N2CCCC(Cn3c(C)nc4cccnc43)C2)cc1F (stereo not given) | i
O=C(NCc1ccc(N2CCOCC2)cc1)C1CCN(c2cnc3nccnc3c2)CC1 | i
CC(C)N[C@H]1C[C@@H](Cc2cc(COc3ccccc3)on2)C1(C)C | 11.2µM*
COc1ccccc1N1CCN(C(=O)c2cc3c(s2)-c2ccccc2OC3)CC1 | 28.5%
CC(=O)N1CCN(c2nc3ncccc3o2)CC1 | -6.4%[44.1 µM]
CCC1Oc2ccc(NC(=O)c3ccccc3F)cc2CN(Cc2ccccc2F)C1=O (stereo not given) | 5.62µM*
Cc1cn2nc(C(=O)N3CCN(c4ccccc4)CC3)cc2c(N2CCCC2)n1 | i
CC(C)CN1C(=O)c2ccccc2C(C(=O)Nc2ccccn2)C12CCCC2 (stereo not given) | 14.1µM*
O=C(NCCc1ccccc1)c1ccc2nc(CCc3ccccc3)oc2c1 | 49.7%
Cc1ccc(NC(=O)N2CC(N(Cc3cccnc3)S(C)(=O)=O)C2)cc1C | -11.7%
O=C(O)C1(CC2CC2)CCCN(Cc2ncccn2)C1 (stereo not given) | -2.7%
COc1ccc(-c2noc(-c3cccn3CC(=O)NC3CCCC3)n2)cc1F | i
Cc1cc(=O)n(CC(=O)Nc2ccc3c(c2)OCCO3)c(-c2ccc(Cl)cc2)n1 | i
CCOc1ccc(C(=O)Nc2ccc(S(=O)(=O)Nc3nc(C)cc(C)n3)cc2)cc1OC | 8.9%
Cc1ccc(NC(=O)C(=O)NCC(c2cccnc2)N2CCN(Cc3ccccc3)CC2)cc1Cl (stereo not given) | 3.55µM*
CC(=O)N1Cc2ccccc2CC2(CCN(C)CC2)C1 | -20.8%[44.1 µM]
O=C(NCC(F)(F)F)c1cc(C2CC2)nc2onc(C3CCCNC3)c12 (stereo not given) | 2.4%
COc1ccc(CNC(=O)Cn2c(N3CCc4ccccc4C3)nc(C)cc2=O)cc1 | 8.91µM*
O=C(NCCCn1cccn1)c1c(OCC2CC2)cc(=O)n2c1CCCCC2 | 16.2%
CC(C)CN1C(=O)c2ccccc2C(C(=O)Nc2ccc(C(N)=O)cc2)C12CCCCC2 (stereo not given) | 12.6µM*
CC(C)NC(=O)N[C@H]1C[C@@H](Cc2cc(CN3CCN(c4ccccc4)CC3)on2)C1(C)C | 10µM*
CN(C)[C@@H]1CN(C(=O)c2ccoc2)CC[C@@H]1CO | i
SMILES | Pf Dd2 inh
CSCC(=O)N1CC[C@H](NC(=O)NC(C)C)[C@H]1C(=O)N(C)CC(N)=O | -9.1%[44.1 µM]
COC(=O)CNC(=O)c1cc(-c2ccccc2OC)c2cccn2n1 | 14.7%
Cc1nc2c(c(NC3CC3)n1)CCN(C(=O)CCc1ccncc1)CC2 | -12.5%
COc1cccc(CNCC2(COc3ccccc3)C[C@@H](O)[C@@H](O)C2)c1 (stereo not given in full) | 3.98µM*
COc1cccc(C(=O)Nc2ccc3c(N4CCOCC4)ncnc3c2)c1 | -17.3%
O=C(N[C@H]1CO[C@H]2[C@@H]1OC[C@@H]2Nc1nccc(-c2ccc(-c3ccccc3)cc2)n1)C1CC1 | 6.9%
CC(=O)Nc1ccc(CN2CCC3(CC2)CC(=O)c2ccc(Cl)cc2O3)cc1 | i
Cc1ccc(CN2CCCN(S(C)(=O)=O)C(c3ccccc3)CC(=O)NCC2)s1 (stereo not given) | i
COCC(=O)NC[C@H]1CCN(Cc2cccc(C#N)c2)C[C@H]1N(C)C | -14.2%
O=C(CSc1nc2ccccc2c2nc(-c3ccccc3)nn12)Nc1ccc(Br)cc1 | i
O=C1NCc2ccccc2CC12CCN(Cc1cc(F)ccc1F)C2 (stereo not given) | -15.7%
O=C1CC(c2ccccc2)N(Cc2ccncc2)CCCN(C(=O)c2cc3ccccc3[nH]2)CCN1 (stereo not given) | 3.55µM*
CCOc1ccc(Cl)cc1CN(C)c1cc(C2CC(O)C2)nc(N)n1 (stereo not given) | 11.2µM*
COc1cccc(CC(=O)NCC2Cn3cccc3C(=O)N2C)c1 (stereo not given) | 1.1%
COCC(=O)N1CC(C(=O)NCc2ccncc2)C2(CCOCC2)C1 (stereo not given) | 17.4%
COc1cccc(CNc2ncnc3c2CN(C2CCCNCC2)C(=O)CN3C)c1 (stereo not given) | -10.2%
Cc1cccc(NC(=O)c2c(C)oc3ncnc(N4CCCCC4)c23)c1C | -7.4%
O=C(NCc1ccc(F)cc1)N1CCC(OC2CCN(Cc3ccccc3)CC2)CC1 | i
COc1ccc(C(=O)NC2CCN(c3cnn(CC4CC4)c(=O)c3)CC2)c(OC)n1 | -17.0%
CCN(CC)S(=O)(=O)c1ccc2c(c1)N(CC(=O)Nc1ccc(F)cc1)C(=O)CO2 | 19.2%
CC(C)(C)CN1CCN(Cc2cnc(-c3ccc(Cl)cc3)nc2)CC1CCO (stereo not given) | -14.8%
COc1ccc(CNC(=O)CC[C@]23CC[C@](C)(O)C[C@H]2C(C)(C)C[C@@H]3NC(=O)c2cccs2)cc1 | i
COc1ccc(Cl)cc1C(=O)N1CCC2(CC1)NC(=O)N(c1ccccc1)N2 | -19.1%
CC(C)CCN1C(=O)CC[C@]2(C(=O)N3CCOCC3)CCCC[C@@H]12 | -18.9%
CCC(O)C(=O)N1CCC(c2[nH]ncc2-c2cccc(OC)c2)CC1 (stereo not given) | 6.8%
SMILES | Pf Dd2 inh
CSc1cccc(NC(=O)CN2C(=O)NC3(CCC(C)CC3)C2=O)c1 (stereo not given) | i
COc1ccc(CN2CC(CNc3ccccc3)C3(C2)CN(c2ccccc2)C3)cc1O (stereo not given) | 3.55µM*
O=C1NC2(CCCN(C(=O)Cc3ccccc3)C2)Oc2ccccc21 (stereo not given) | i
O=C(Cc1cccs1)N1CC[C@H]2COC(=O)N2c2cc(F)ccc2C1 | -10.7%[44.1 µM]
COC(=O)CN1C(=O)[C@@H]2C[C@@H](O)CN2C2(CN(Cc3ccccn3)C2)C1=O | -10.5%[44.1 µM]
Cn1cc(C(NC(=O)c2cccc(Cn3cccn3)c2)C2CC(O)C2)cn1 (stereo not given) | -1.3%
Cc1ncc2c(c1CNC(=O)c1cccc(OC(F)F)c1)CCNC2 | -11.7%
COc1ccccc1Cn1cnc2cccnc21 | -12.9%[44.1 µM]
COC(=O)CN1C(=O)[C@@H]2C[C@@H](O)CN2C2(CN(Cc3ccccc3)C2)C1=O | -2.9%[44.1 µM]
Cn1ccnc1CN1C[C@@H](C(=O)O)C[C@@H](C(=O)NCc2ccncc2)C1 | -3.8%
Cc1nc(N2CCC(NC(=O)c3ccsc3)CC2)cc(C(F)(F)F)n1 | -6.6%
Cc1nccn1-c1ccc(NC(=O)C2CCCN(c3ncccc3C#N)C2)cc1 (stereo not given) | -25.6%
Cc1cn2nc(C(=O)Nc3ccccc3F)cc2c(N(C)Cc2ccccc2)n1 | 7.94µM*
CCOC(=O)N1CCC(NC(=O)c2ccc3c(c2)N(Cc2cccc(C)c2)C(=O)c2ccccc2S3(=O)=O)CC1 | 11.2µM*
CC(C)CNC(=O)N1CCC(c2noc(C3CC3)n2)C1 (stereo not given) | i[5.79 µM]
O=C([C@@H]1C[C@H](F)CN1C(=O)c1ccccc1)N1CCCCC1 | 27.0%
COc1ccc(-c2cn3c(n2)sc2cc(C(=O)NCc4cccc(F)c4)ccc23)cc1 | 19.7%
CCOC(=O)c1cnc2cc(C(F)(F)F)ccc2c1Nc1cc(C)ccc1OC | 9.0%
O=C(NCCCn1nnc2ccccc21)C1NCCc2[nH]cnc21 (stereo not given) | -19.5%
CCc1ccc(NC(=O)Cn2cccc2-c2nc(-c3ccc(OC)c(F)c3)no2)cc1 | 2µM*
COC(=O)[C@@H]1Cc2ncn(Cc3ccccc3)c2CN1S(=O)(=O)c1cccc(C(F)(F)F)c1 | i

High-throughput results (PubChem BioAssay)
